Reference: PubChem BioAssay
“And” between values parts separate entries of the source, which are not always exact repeats. Equal entries are not always repeated. The source made the active and inactive calls. Rule as the data show it: active = inhibition above about 80%; inactive = the rest.

experiment: RCMB18 cell growth, single agent and combined, cisplatin and BGB IC40 combos (AID 1671462); details: RCMB18 medulloblastoma cells, cisplatin combo, at 5 µM, stronger effect = higher value;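 also: cells exposed to compound for four days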

Row | SMILES | inhibition
1 | COc1cc([C@@H]2c3cc4c(cc3[C@@H](O[C@@H]3O[C@@H]5CO[C@@H](c6cccs6)O[C@H]5[C@H](O)[C@H]3O)[C@H]3COC(=O)[C@H]23)OCO4)cc(OC)c1O | 23% and 40.9%
2 | COc1cc(NS(C)(=O)=O)ccc1Nc1c2ccccc2nc2ccccc12 | 58.3% and 44.1%
3 | N=c1ccn2c(n1)O[C@H]1[C@H](O)[C@@H](CO)O[C@H]12 | 61%

same assay, conditions: RCMB18 medulloblastoma cells, measured here: BGB IC40 combination, at 0.05 µM, stronger effect = higher value

Row | SMILES | inhibition
4 | COc1cc([C@@H]2c3cc4c(cc3[C@@H](O[C@@H]3O[C@@H]5CO[C@@H](c6cccs6)O[C@H]5[C@H](O)[C@H]3O)[C@H]3COC(=O)[C@H]23)OCO4)cc(OC)c1O | -29.1% and -17.5%
5 | COc1cc(NS(C)(=O)=O)ccc1Nc1c2ccccc2nc2ccccc12 | -16.8% and -37.3%
6 | N=c1ccn2c(n1)O[C@H]1[C@H](O)[C@@H](CO)O[C@H]12 | -21.5%

same assay, conditions: RCMB18 medulloblastoma cells, measured here: combination with cisplatin, at 0.5 µM, stronger effect = higher value

Row | SMILES | inhibition
7 | COc1cc([C@@H]2c3cc4c(cc3[C@@H](O[C@@H]3O[C@@H]5CO[C@@H](c6cccs6)O[C@H]5[C@H](O)[C@H]3O)[C@H]3COC(=O)[C@H]23)OCO4)cc(OC)c1O | -8.55% and 20.3%
8 | COc1cc(NS(C)(=O)=O)ccc1Nc1c2ccccc2nc2ccccc12 | 28.6% and 11.4%
9 | N=c1ccn2c(n1)O[C@H]1[C@H](O)[C@@H](CO)O[C@H]12 | 11.8%

same assay, conditions: RCMB18 medulloblastoma cells, single agent, at 5 µM, stronger effect = higher value

Row | SMILES | inhibition
10 | COc1cc([C@@H]2c3cc4c(cc3[C@@H](O[C@@H]3O[C@@H]5CO[C@@H](c6cccs6)O[C@H]5[C@H](O)[C@H]3O)[C@H]3COC(=O)[C@H]23)OCO4)cc(OC)c1O | 28.8% and 46%
11 | COc1cc(NS(C)(=O)=O)ccc1Nc1c2ccccc2nc2ccccc12 | 29.4% and 2.77%
12 | N=c1ccn2c(n1)O[C@H]1[C@H](O)[C@@H](CO)O[C@H]12 | -26.3%

experiment: CRL1545 cell growth, single agent and combined, cisplatin and BGB IC20 combos (AID 1671464); details: CRL1545 osteosarcoma cells, at 0.5 µM, stronger effect = higher value;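 also: cells exposed to compound for 96 hours before readout; 0% = vehicle DMSO and 100% = high DMSO killing control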

Row | SMILES | inhibition
13 | COc1cc([C@@H]2c3cc4c(cc3[C@@H](O[C@@H]3O[C@@H]5CO[C@@H](c6cccs6)O[C@H]5[C@H](O)[C@H]3O)[C@H]3COC(=O)[C@H]23)OCO4)cc(OC)c1O | 44.9% (inactive) and 71.7% (inactive)
14 | COc1cc(NS(C)(=O)=O)ccc1Nc1c2ccccc2nc2ccccc12 | 24% (inactive) and 17.8% (inactive)
15 | N=c1ccn2c(n1)O[C@H]1[C@H](O)[C@@H](CO)O[C@H]12 | -32.9% (inactive)

same assay, conditions: CRL1545 osteosarcoma cells, measured here: with BGB IC20 combination, at 0.5 µM, stronger effect = higher value

Row | SMILES | inhibition
16 | COc1cc([C@@H]2c3cc4c(cc3[C@@H](O[C@@H]3O[C@@H]5CO[C@@H](c6cccs6)O[C@H]5[C@H](O)[C@H]3O)[C@H]3COC(=O)[C@H]23)OCO4)cc(OC)c1O | 41.5% and 64%
17 | COc1cc(NS(C)(=O)=O)ccc1Nc1c2ccccc2nc2ccccc12 | 24.3% and 13.1%
18 | N=c1ccn2c(n1)O[C@H]1[C@H](O)[C@@H](CO)O[C@H]12 | -44.9%
